Assay outcomes deposited in PubChem by National Center for Advancing Translational Sciences (NCATS).
TSHR antag: human thyrotropin receptor antagonism; P16473; TSHR-expressing cells, TSH-stimulated cAMP HTRF, 2 h; active compounds read low; activity change, negative = inhibition, % at 11.5 µM; hit rate 0.2% among 330,000; AID 504810;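 active = activity change below a set negative limit, meaning inhibition stronger than a set level, cut at about -70% in these data; inconclusive = activity change between two set negative limits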; note: % is set by controls: 0 for no effect and ±100 for the full control effect
Target sequence (P16473 whole entry, looked up): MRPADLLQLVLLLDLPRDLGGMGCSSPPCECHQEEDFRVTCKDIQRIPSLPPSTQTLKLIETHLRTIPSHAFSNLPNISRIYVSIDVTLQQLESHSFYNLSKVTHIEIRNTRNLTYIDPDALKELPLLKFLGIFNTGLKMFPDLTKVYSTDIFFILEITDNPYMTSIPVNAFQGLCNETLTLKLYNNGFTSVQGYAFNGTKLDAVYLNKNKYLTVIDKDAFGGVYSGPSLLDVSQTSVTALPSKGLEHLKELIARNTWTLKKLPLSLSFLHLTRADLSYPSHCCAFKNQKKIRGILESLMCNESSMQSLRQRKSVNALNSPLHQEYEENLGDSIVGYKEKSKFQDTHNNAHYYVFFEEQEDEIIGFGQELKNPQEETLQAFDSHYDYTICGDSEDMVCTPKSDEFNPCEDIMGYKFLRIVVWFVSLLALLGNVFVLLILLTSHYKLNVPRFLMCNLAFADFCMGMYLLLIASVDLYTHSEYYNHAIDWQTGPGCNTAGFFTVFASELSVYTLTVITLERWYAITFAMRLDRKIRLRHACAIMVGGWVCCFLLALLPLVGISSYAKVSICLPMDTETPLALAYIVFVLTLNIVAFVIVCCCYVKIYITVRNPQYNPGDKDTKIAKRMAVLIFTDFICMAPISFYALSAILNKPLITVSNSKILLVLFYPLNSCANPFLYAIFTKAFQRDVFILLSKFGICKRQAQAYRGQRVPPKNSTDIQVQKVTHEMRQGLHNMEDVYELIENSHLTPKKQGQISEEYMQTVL
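Cell-based HTRF cAMP assay; TSHR cells + compound, TSH EC80 (4nM final), 2 h, 37 deg C. Lysis with anti-cAMP cryptate and cAMP-d2, 30 min RT, read 665/620 nm.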
Mm-Cpn inhibitor: inhibitors of Methanococcus maripaludis chaperonin TRiC (MmCpn); hit rate 0.031% among 330,000; AID 504842; purified Mm-Cpn ATPase, ADP Transcreener TR-FRET; Potency, µM (top dose mostly 76.9 µM), inactives show at the top dose activity, negative = inhibition, hits mostly inhibitors; active = well fitted inhibition curve with a large enough effect; inconclusive = small, poorly fitted or top-dose-only effect; note: potency is the fitted concentration of half-maximal effect; % is set by controls: 0 for no effect and ±100 for the full control effect; nearly all actives have a fitted effect of over 80% in size
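Quantitative HTS used 25 nM Mm-CPN and 10 uM ATP in magnesium/KCl Tris buffer, pH 7.4, with 1 mM DTT. Hydrolysis ran 30 min at 37°C; ADP was read by HTRF.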
gsp agonist: gsp mutant agonism; gsp mutant cells, cAMP HTRF, 30 min; hit rate 0.13% among 340,000; Potency, µM (doses to about 76.9 µM), inactives show at the highest dose activation (cAMP increase), actives largely listed as activators; active = well fitted activation curve with a large enough effect; inconclusive = small, poorly fitted or top-dose-only effect, or another doubt; inactive = no such curve, though single readings can be large or run the other way; cell line not stated here;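 note: phosphodiesterase inhibitor Ro 20-1724 added with compounds to block cAMP breakdown; potency is the fitted concentration of half-maximal effect; nearly all actives have a fitted effect of over 60% in size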
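Cells stably selected in G418 were plated at 2000/well, grown 16-24 hr, then given compounds in DMSO with the PDE inhibitor […] (300 uM solution added) for 30 min at 37C; cAMP was read by HTRF.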
gsp antag: gsp mutant antagonism. gsp-mutant cells, cAMP HTRF, 30 min. hit rate 0.4% among 340,000. Potency, µM (titrated, usually from 76.9 µM), inactives show top-dose activity change, negative = inhibition, hits mostly inhibitors; calls by dose curve; cell line not stated here;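 note: intracellular cAMP measured with PDE inhibitor Ro 20-1724 present during compound exposure; potency is the fitted concentration of half-maximal effect; % is set by controls: 0 for no effect and ±100 for the full control effect; nearly all actives have a fitted effect of over 65% in size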
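Measurement of cellular cAMP by homogeneous time-resolved fluorescence following a 30 min compound exposure at 37C. The PDE inhibitor […] was present throughout; the assay buffer was DPBS with 0.05% BSA and 0.005% Tween 20.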
CCT chaperon mod: changes cytosolic chaperonin activity; purified chaperonin ATPase assay, HTRF ADP detection, 30 min; activity change, % (test concentration not listed), hits read low; hit rate 0.3% among 360,000; in the data active = activity change below about -30%; note: % is set by controls: 0 for no effect and ±100 for the full control effect
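Enzyme 40 or 20 nM (batch-dependent) in Tris pH 7.4/KCl/MgCl2/DTT; cpd 76 uM single point; ATP 10 uM; 30 min 37 °C; Transcreener ADP HTRF detection, 30 min RT; ratio 665/615.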
uPA surface inh: cell surface uPA generation inhibition; cell surface uPA generation assay, qHTS; Potency, µM (highest dose often 38.3 µM), for the others: at the highest dose activity change, negative = inhibition, most hits filed as inhibitors; hit rate 0.31% among 330,000; active = well fitted inhibition curve with a large enough effect; inconclusive = small, poorly fitted or top-dose-only effect; inactive = no such curve, though single readings can be large or run the other way; tested in mouse RAW 264.7 cells; note: potency is the fitted concentration of half-maximal effect; % is set by controls: 0 for no effect and ±100 for the full control effect; nearly all actives have a fitted effect of over 55% in size
* = called active by the depositor; ? = inconclusive; · = no result given; [ ] = another dose, or the depositor's remark. The list is not random: actives were taken first. Their share in the collection is about 1.2%.

SMILES	TSHR antag	Mm-Cpn inhibitor	gsp agonist	gsp antag	CCT chaperon mod	uPA surface inh
COc1ccc(-n2c(=S)[nH]c3cc(C(=O)Nc4ccccc4OC)ccc3c2=O)c(OC)c1	?	3%	4%[15.4 µM]	28µM*	-1	-2%
COc1cccc(C(=O)COc2ccc3c(C)c(Cc4ccccc4)c(=O)oc3c2)c1	-20	-4%	0%[15.4 µM]	12%	-3	-2%
C[C@H](O)[C@@H]1C(=O)N2CCc3ccc(N4CCN(C)CC4)cc3[C@@H]2C[C@@H]1N(C)C(=O)NC1CCCCC1	·	·	·	2%	1	12%
N#Cc1c(NC(=S)NC(=O)Cc2cccs2)sc2c1CCCCC2	-3	-2%	32%	32µM*	0	-7%
Cc1ccc(NC(=O)c2cccnc2)c([N+](=O)[O-])c1	1	-14%	-7%	9%	0	3.5µM*
CC1C=CCC2C(=O)N(c3cccc(C(=O)N4CCN(c5ccc(F)cc5)CC4)c3)C(=O)C12 (centres undefined)	-5	-2%	28µM*	-12%	0	-2%
CN(CC1CCOCC1)C(=O)CC1C(=O)NCCN1Cc1ccc(Cl)c(F)c1 (centres undefined)	17	3%	12%	0%	-42*	-2%
O=C(Nc1ccc(-c2cn3ccccc3n2)cc1)c1ccc(Cl)cc1	15	2%	11%	5%[15.4 µM]	1	8%
CC(=O)OCC(=O)Nc1ccc([N+](=O)[O-])cc1Cl	-3	-2%	-20%	4%	-3	-1%
COc1cc2c(cc1OC)C(C)N(C(=O)c1c(-c3ccccc3)noc1C)CC2 (centres undefined)	1	1%	0%	1%	2	6.3µM*
CCc1ccccc1NC(=O)Cn1nnc(C(=O)NCc2cccc(OC)c2)c1N	4	2%	6%	8%	-3	4µM*
COc1ccc(CCNC(=O)c2nnn(CC(=O)Nc3ccc(C)cc3C)c2N)cc1OC	-82*	4%	30%	22%	1	-1%
NC(Cc1ccc(Cl)cc1)c1csc(Nc2cc(Oc3ccccc3)ncn2)n1 (centres undefined)	·	·	·	·	1	·
Cc1ccc(NC(=O)c2nc[nH]c2C(=O)N[C@@H](C)C(=O)OC(C)(C)C)cc1	-4	0%	·	-17%	-1	12%
COc1cccc(CN(C)C(=O)c2cc(COc3c(F)cccc3F)on2)c1	-15	-1%	19%	5%	-3	0%
CCN(CC)S(=O)(=O)c1ccc(N2CCOCC2)c(NC(=O)c2cccc3c(=O)c(C)c(-c4ccccc4)oc23)c1	·	·	?	6%	0	4.5µM*
COCCCN1C(=O)C(O)=C(C(=O)c2ccco2)C1c1ccccc1 (centres undefined)	18	-1%	?	17%	-1	0%
O=S(=O)(Nc1cccc(-c2ccc(N3CCCCCC3)nn2)c1)c1ccccc1Cl	-16	-17%	?	28µM*	2	-13%
COc1ccc(S(=O)(=O)N2CCOCC2)cc1NC(=O)CSc1cccc[n+]1[O-]	13	0%	16µM*	24%	-1	5%
CN(C)S(=O)(=O)c1ccc(C(=O)Nc2nnc(SCC(=O)NCC3CCCO3)s2)cc1 (centres undefined)	10	-1%	7%	0%	-2	7.9µM*
CCOc1ccc(CNC(=O)Cn2ccc3cc(S(=O)(=O)N4CCCCCC4)ccc32)cc1	-4	-2%	-1%	-5%	1	1µM*
Cc1ccccc1/C=C/C(=O)N1CCOCC1	-3	3%	-24%	2%	2	2%
O=c1c2ccccc2oc2ccc(C#CC3(O)CCCCC3)cc12	·	·	·	-9%	-3	2.8µM*
COc1ccc(N2CCN(C(=O)CSc3nnc(-c4ccc5[nH]c(C)c(C)c5c4)o3)CC2)cc1	-2	-1%	11%	-8%	-5	1%
COc1cccc(N2CCN(C(=O)CCc3nnc4ccc(N5CCOCC5)nn34)CC2)c1	20	-2%	4%	11%	1	8%
SMILES	TSHR antag	Mm-Cpn inhibitor	gsp agonist	gsp antag	CCT chaperon mod	uPA surface inh
COc1ccc(S(=O)(=O)N2CCCCC2)cc1NC(=O)c1[nH]c(C)c(C(C)=O)c1C	-5	-1%	·	?	-1	-2%
COC(=O)c1ccc(NC(=O)Nc2ccc3c(c2)OCO3)cc1	-20	-1%	?	1%	-2	-2%
Cc1ccc(C(=O)Nc2cccc(NC(=O)c3cccs3)c2)c(C)c1	-12	0%	-4%	-5%	1	13µM*
COc1ccc(-c2nnc(SCC(=O)NC(C)c3ccccc3)o2)cc1 (centres undefined)	-8	3%	16%	-6%	-50*	2%
Cc1cc(C)nc(SCNC(=O)c2ccc(F)cc2)n1	3	-2%	?	-1%	-32*	-4%
COc1ccc(COc2ccccc2C(=O)NCc2ccccc2)cc1F	3	-1%	-29%	28µM*	-2	-12%
CCCCOCCCNc1ncnc2c1[nH]c1ccccc12	?	-1%	0%	7.9µM*	-5	·
CCc1cccc(NC(=O)CC2SC(N3CCCC3)=NC2=O)c1 (centres undefined)	0	0%	18%[15.4 µM]	4%	2	-1%
COc1ccc(N2CCN(c3ncnc4c3[nH]c3ccccc34)CC2)cc1	·	·	14%	16µM*	1	-12%
O=C(CSCc1ccc(Cl)cc1)N/N=C/c1ccc(OCC(=O)Nc2ccccc2)cc1	-30	-2%	19%	-10%	-53*	-5%
COc1ccc(CC(=O)Nc2nc(-c3ccc(OC)c(OC)c3)cs2)cc1OC	-16	1%	4%[15.4 µM]	28µM*	-2	8%
CCOC(=O)c1ccccc1NC(=O)c1cccnc1	0	3%	17%	2%	0	·
CC(C(=O)N1CCN(c2ccc(Cl)cc2)CC1)c1ncc(C(F)(F)F)cc1Cl (centres undefined)	-25	1%	-62%	35µM*	-4	·
Cn1c(=O)c2ncn(CC(=O)NCCOc3ccccc3)c2n(C)c1=O	-5	1%	?	13%	-3	·
N=C1C(c2nc3ccccc3[nH]2)=C(O)CN1C1CCCCC1	-3	0%	-8%[15.4 µM]	-1%	1	-7%
CCN(CC)C(=O)Cn1c(=O)n(Cc2ccc(F)cc2)c(=O)c2sccc21	15	-5%	?	-1%	-4	4%
C=CCn1c(SCCOc2ccccc2)nnc1C(C)NC(=O)c1ccccc1 (centres undefined)	7	2%	5%	-9%	-1	1%
COc1ccc(-n2nc([N+](=O)[O-])c(=NCCc3ccccc3)n2O)cc1	-6	-1%	1%	12%	-1	10µM*
NS(=O)(=O)c1ccc(CCNC(=O)c2cc([N+](=O)[O-])ccc2N2CCOCC2)cc1	-5	-1%	26%	1%	1	10%
O=C(/C=C/c1ccc(F)cc1)c1cc(Br)ccc1O	-13	-3%	-1%[15.4 µM]	-12%	-2	2%
COC(=O)C1CCN(C(=O)COC(=O)c2cc([N+](=O)[O-])ccc2N2CCOCC2)CC1	-6	0%	-22%	1%	0	-3%
Cc1ccc(NC(=O)CCN2C(=O)C3C4CCC(C4)C3C2=O)cc1[N+](=O)[O-] (centres undefined)	5	1%	-63%	-9%	-4	-1%
